Compound activity from PubChem BioAssay.
proKLK7 act = activators of human kallikrein-7 zymogen | P49862 | purified proKLK7, EDANS-DABCYL substrate fluorescence; 100% is mature enzyme control, 0% vehicle | activation, % at 7 µM | 370,000 compounds, 0.9% hits;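 active = activation above the mean of all tested compounds plus 3 SD, computed per campaign excluding outliers beyond control limits, cut at about 13% in these data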
PLCb3 inh = inhibitors of human phospholipase C beta3 | Purified PLC-beta3, fluorogenic substrate, fluorescence | inhibition, % at 12.2 µM | 370,000 compounds, 0.18% hits | AID 720704
PLCg1 inh = inhibitors of human phospholipase C gamma1. inhibition, % at 12.2 µM. purified PLC-gamma1, fluorogenic substrate, fluorescence. P19174. 370,000 compounds, 0.84% hits; in the data active = inhibition above about 9.5%
Target sequence (P19174 whole entry, looked up): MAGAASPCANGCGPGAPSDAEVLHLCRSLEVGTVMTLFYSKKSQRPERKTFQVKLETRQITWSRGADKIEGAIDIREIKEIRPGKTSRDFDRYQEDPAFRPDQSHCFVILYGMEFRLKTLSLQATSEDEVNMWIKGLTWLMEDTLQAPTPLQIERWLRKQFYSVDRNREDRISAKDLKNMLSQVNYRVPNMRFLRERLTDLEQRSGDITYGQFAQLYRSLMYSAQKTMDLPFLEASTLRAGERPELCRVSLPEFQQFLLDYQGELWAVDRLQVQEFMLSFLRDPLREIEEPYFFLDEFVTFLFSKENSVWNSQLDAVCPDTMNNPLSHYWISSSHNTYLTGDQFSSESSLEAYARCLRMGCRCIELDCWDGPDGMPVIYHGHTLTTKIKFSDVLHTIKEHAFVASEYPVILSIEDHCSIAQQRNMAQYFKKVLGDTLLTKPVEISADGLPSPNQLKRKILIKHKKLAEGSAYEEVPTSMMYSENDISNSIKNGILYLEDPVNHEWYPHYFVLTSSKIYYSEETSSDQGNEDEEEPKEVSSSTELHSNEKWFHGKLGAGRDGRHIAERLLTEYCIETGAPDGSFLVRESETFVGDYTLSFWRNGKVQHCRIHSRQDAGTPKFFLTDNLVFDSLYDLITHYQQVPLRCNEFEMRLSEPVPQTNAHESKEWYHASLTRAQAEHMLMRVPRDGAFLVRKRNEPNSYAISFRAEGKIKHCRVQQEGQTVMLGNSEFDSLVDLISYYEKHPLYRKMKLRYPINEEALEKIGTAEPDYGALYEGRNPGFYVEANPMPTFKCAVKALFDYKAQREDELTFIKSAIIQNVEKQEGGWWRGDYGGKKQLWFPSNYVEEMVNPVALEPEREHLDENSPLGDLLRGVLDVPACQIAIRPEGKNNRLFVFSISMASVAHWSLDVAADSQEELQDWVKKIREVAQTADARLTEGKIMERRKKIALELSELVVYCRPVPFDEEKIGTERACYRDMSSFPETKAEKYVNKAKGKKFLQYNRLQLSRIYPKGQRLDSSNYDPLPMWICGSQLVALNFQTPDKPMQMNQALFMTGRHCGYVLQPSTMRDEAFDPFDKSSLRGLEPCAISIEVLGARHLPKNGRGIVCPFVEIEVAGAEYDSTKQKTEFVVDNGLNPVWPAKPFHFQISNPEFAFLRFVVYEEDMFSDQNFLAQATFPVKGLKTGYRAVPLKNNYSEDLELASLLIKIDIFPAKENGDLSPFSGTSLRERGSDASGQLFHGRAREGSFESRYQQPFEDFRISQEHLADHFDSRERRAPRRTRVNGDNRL
sPLA2-III inh = Inhibits HGIII-sPLA2 liposome hydrolysis, primary screen; 370,000 compounds, 0.56% hits; QFRET BODIPY PC-A2 liposome hydrolysis, fluorescence; inhibition, % at 12.2 µM;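 active = inhibition above mean plus 3 SD of compounds lying within the high and low control bounds, cut at about 19% in these data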
ADAM17 inh = inhibitors of human ADAM17 | AID 720648 | recombinant ADAM17, EDANS/DABCYL FRET peptide cleavage | 370,000 compounds, 0.83% hits | P78536 | inhibition, % at 6.95 µM;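 active = inhibition above the mean of compounds lying between control limits plus 3 SD, set per campaign, cut at about 8.5% in these data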
ADAM10 inh = ADAM10 inhibition, QFRET primary screen; AID 720582; recombinant ADAM10, EDANS/DABCYL FRET peptide cleavage, 3 h; inhibition, % at 7 µM; 370,000 compounds, 0.62% hits; O14672;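 active = inhibition above a per-campaign cutoff equal to the mean of compounds falling between control-based bounds plus 3 SD, cut at about 20% in these data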
PLCgamma1 ctr = inhibits human PLC-gamma1 in PLC-beta3 counter-screen; shares compounds with PLCg1 inh; purified PLC-gamma1, fluorogenic substrate, fluorescence; inhibition, % at 12.3 µM; 3,300 compounds, 3.1% hits; in the data active = inhibition above about 9.5%
PLCbeta3 conf = confirmation of human PLC-beta3 inhibitors | shares compounds with PLCg1 inh | purified PLC-beta3, fluorogenic substrate fluorescence | inhibition, % at 12.3 µM | 3,300 compounds, 1% hits | AID 743261
Large screens that a line does not name were inactive (follow-up assays come after a bar, where shown). Only some compounds are listed: those with a hit (about 3.4% of all), similar ones and a draw of the others. Cut-off read from the data, not from the text of the source, unless noted: active = inhibition above about 11%; inactive = the rest.

O=c1c(-c2ccc(O)cc2)coc2c(C3O[C@H](CO)[C@@H](O)[C@H](O)[C@H]3O)c(O)ccc12 (some centres not stated)	none
COCCCNC(=O)C[C@H]1C[C@H](C(=O)N2CCCCC2)[C@@]2(CCc3ccccc3)c3[nH]c4ccc(Cl)cc4c3CCN2C1=O	none
CC1(C)C=Cc2c(c3c(c4c(=O)c(-c5ccc(O)cc5)coc24)OC(C)(C)CC3)O1	none
Cc1ccc(NC(=O)Cn2sc3nc(C)cc(C)c3c2=O)c(Cl)c1	PLCg1 inh 13.2 | PLCgamma1 ctr inactive | PLCbeta3 conf inactive
O=C(c1cc(C2CC2)on1)N(C1CCCCC1)C1CCOCC1	none
CCN(CCNC(=O)[C@H]1C=C(OC)C(=O)C[C@H](c2ccccc2)[C@H]1C)C(C)=O	none
Cc1cccn2c(=O)c3cc(C(=O)N4c5ccccc5CC4C)n(C)c3nc12 (configuration not stated)	none
Cc1nc(SCc2ccc(O)c([N+](=O)[O-])c2)c([N+](=O)[O-])[nH]1	none
c1ccc(-c2ccccc2C2Cc3nnccc3CN2)cc1 (configuration not stated)	none
COc1ccc(S(=O)(=O)N2CCCCCC2)cc1	none
Cc1cccc(OCCCn2c(CO)nc3ccccc32)c1	PLCg1 inh 12 | PLCgamma1 ctr inactive | PLCbeta3 conf inactive
C=CCN1C(=O)[C@H](CC(=O)N2CCOCC2)[C@@]2(C(=O)OCC)CCCC=C12	none
CSc1ccccc1NC(=O)Cn1c(-c2cscn2)nc2ccccc21	PLCg1 inh 9.8 | PLCgamma1 ctr inactive | PLCbeta3 conf inactive
COP(=O)(O)C(COCCC(CC(C)C)NC(=O)OCc1ccccc1[N+](=O)[O-])NC(=O)OCc1ccccc1 (configuration not stated)	none (no result: proKLK7 act)
CCc1nnc(N/N=C/c2c(F)cccc2Cl)n1N	PLCg1 inh 14 | PLCgamma1 ctr inactive | PLCbeta3 conf inactive
O=C(c1cccs1)N1CCN(C(=O)c2cn(-c3ccccc3)nc2-c2ccccc2)CC1	PLCb3 inh 12 | PLCgamma1 ctr inactive | PLCbeta3 conf inactive
CN1C(=O)c2cc(NC(=O)Nc3ccc(F)c(F)c3)ccc2OC[C@H]2O[C@@H](CC(=O)O)CC[C@H]21	none
O=C(NCc1ccccc1)c1cccc(COc2ccc(Cl)cc2)c1	none
CCOc1ccc(-n2nc3ccc(N)cc3n2)cc1	none
Cc1ccccc1OCCCc1c(C)n[nH]c1C	PLCg1 inh 9.8 | PLCgamma1 ctr inactive | PLCbeta3 conf inactive
Cn1c(=O)c(C(N)=S)cn(-c2ccccc2)c1=O	none
COc1ccc([C@H]2OC(=O)C[C@@H]2C(=O)N2CCN(c3ccccc3F)CC2)cc1OC	none
NC(=O)NOCc1ccc(Cl)cc1Cl	PLCg1 inh 13 | PLCgamma1 ctr inactive | PLCbeta3 conf inactive
Cc1nn(C)cc1C1C2=C(CC(C)(C)CC2=O)OC2=C1C(=O)CC(C)(C)C2	none
CCOC(=O)Cc1csc(SCC(=O)Nc2cccc(Cl)c2)n1	PLCg1 inh 14 | PLCgamma1 ctr inactive | PLCbeta3 conf inactive
CCCNC(=O)c1ccc2c(c1)nc(C)n2-c1cccc(C)c1	PLCg1 inh 13 | PLCgamma1 ctr inactive | PLCbeta3 conf inactive
Cc1ccc(C)c(OCc2nc(-c3cccnc3)no2)c1	PLCg1 inh 9.8 | PLCgamma1 ctr inactive | PLCbeta3 conf inactive
COC(=O)c1cc2oc(C)cc2n1CC(=O)N(C)c1ccccc1	none
Cc1ccc[n+](-c2[nH]c(=O)sc2/C=N/NC(=O)c2ccccc2[O-])c1	PLCg1 inh 14 | PLCgamma1 ctr inactive | PLCbeta3 conf inactive
CC1(C)Cc2c(sc(/N=C/N3CCCC3)c2C#N)C(C)(C)N1	PLCb3 inh 13, PLCg1 inh 19 | PLCgamma1 ctr inactive | PLCbeta3 conf inactive
O=C(c1cc(Cl)ccc1F)N1CCCC(c2nc(-c3cccs3)no2)C1 (configuration not stated)	none
COc1ccc(N2CCN(C(=O)Cc3csc(NC(=O)Nc4ccccc4OC)n3)CC2)cc1	none
CN(C(=O)COC(=O)C1CCN(S(=O)(=O)c2ccc3c(c2)OCCO3)CC1)C1CCS(=O)(=O)C1 (configuration not stated)	PLCg1 inh 14 | PLCgamma1 ctr inactive | PLCbeta3 conf inactive
CCOC(=O)C1(CCc2ccccc2)CCN(Cc2ccccn2)CC1	PLCg1 inh 9.9 | PLCgamma1 ctr inactive | PLCbeta3 conf inactive
CSc1nc(N)c(C(=O)NC2CCCCC2)s1	PLCg1 inh 12 | PLCgamma1 ctr 9.6 | PLCbeta3 conf inactive
COc1ccc(C(=O)Nc2cc(C)nc3ccccc23)cc1OC	PLCg1 inh 10 | PLCgamma1 ctr inactive | PLCbeta3 conf inactive
COc1ccc2nc(NC(=O)C3CCCN(S(=O)(=O)c4cccc5nonc45)C3)sc2c1 (configuration not stated)	PLCg1 inh 10 | PLCgamma1 ctr inactive | PLCbeta3 conf inactive
COC(=O)CSC1=C(C#N)C(=O)NC2(CCCCC2)S1	PLCg1 inh 16 | PLCgamma1 ctr inactive | PLCbeta3 conf inactive
Cc1ccccc1NC(=O)Cn1nnc(-c2ccncc2)n1	none
Cc1ccc(-c2nnc(SCC(=O)Nc3ccc(Oc4ccccc4)cc3)n2-c2ccc(Cl)cc2)cc1	none
N/C(=N\OC(=O)c1ccccc1Cl)c1ccncc1	PLCg1 inh 10 | PLCgamma1 ctr inactive | PLCbeta3 conf inactive
CCN(CC)S(=O)(=O)c1ccc2c(c1)c(=O)c(C(=O)NCc1cccs1)cn2C	PLCg1 inh 9.6 | PLCgamma1 ctr inactive | PLCbeta3 conf inactive
COC1OC2COC(c3ccccc3)OC2C(NC(C)=O)C1OC(C)=O (configuration not stated)	PLCb3 inh 14, PLCg1 inh 10 | PLCgamma1 ctr inactive | PLCbeta3 conf inactive
CCc1cc2c(nc1CC)CCCN2S(=O)(=O)c1ccc(C#N)cc1	none
COC(=O)[C@@]12CCCCC3=C1N(CCC3)C(=O)[C@H]2CC(=O)NCC1CCCCC1	none
O=C(NCc1ccco1)C1CCCN(S(=O)(=O)c2ccccc2[N+](=O)[O-])C1 (configuration not stated)	none
Cc1noc(/C=C/N(C)C)c1S(=O)(=O)N1CCN(c2ccccc2)CC1	none
CCOC(=O)C1CCN(C(=O)COc2ccc(Br)cc2)CC1	PLCg1 inh 11.4 | PLCgamma1 ctr inactive | PLCbeta3 conf inactive
O=C(NCCCN1CCOCC1)C(=O)NCCc1ccccc1	PLCg1 inh 12 | PLCgamma1 ctr inactive | PLCbeta3 conf inactive
O=C1NC(=O)C(=Cc2ccccc2)N1	PLCb3 inh 11 | PLCgamma1 ctr inactive | PLCbeta3 conf inactive
